Inconclusive results are not listed. Calls of active or inactive are those of the source. Unless noted, the call rests on the fitted dose curve; in most records, active means well fitted curve in the direction sought with a large enough effect; inconclusive means small, poorly fitted or top-dose-only effect, or another doubt; inactive means no such curve, though single readings can be large; an effect the other way counts as inactive or inconclusive.
What was measured:
[1] = Cellular Toxicity (caspase-3) Renal Proximal Tubule (AID 667);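 further: cells exposed to compound for 16 hours at 37 °C before detection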
Summary of the method: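 Caspase-Glo 3/7 read-out, rat primary kidney proximal tubule cells. Compound exposure 16 h, 37 °C; detection after 1 h at RT. Activity scaled to DMSO and 10 uM staurosporine.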

[2] = molecular target: Guanine nucleotide-binding protein G(i) subunit alpha-1 (Homo sapiens) (UniProt P63096); assay: qHTS Assay for Inhibitors of RGS12 GoLoco Motif Activity (Green Fluorophore) (AID 879);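 further: negative values mean loss of peptide binding seen as reduced polarization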
Chain of Guanine nucleotide-binding protein G(i) subunit alpha-1 (Homo sapiens) (P63096 whole entry, looked up): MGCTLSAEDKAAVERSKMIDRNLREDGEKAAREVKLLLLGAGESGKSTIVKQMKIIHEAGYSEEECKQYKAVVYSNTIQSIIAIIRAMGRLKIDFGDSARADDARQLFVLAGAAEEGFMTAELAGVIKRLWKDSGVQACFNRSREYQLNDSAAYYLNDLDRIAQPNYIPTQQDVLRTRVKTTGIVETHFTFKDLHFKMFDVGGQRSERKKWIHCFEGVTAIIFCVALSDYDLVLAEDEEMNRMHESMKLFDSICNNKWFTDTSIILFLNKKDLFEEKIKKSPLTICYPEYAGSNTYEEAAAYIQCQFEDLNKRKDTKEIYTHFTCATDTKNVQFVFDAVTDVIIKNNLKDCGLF
Summary of the method: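 Fluorescence polarization assay: 50 nM Gαi1 with 10 nM FITC-labeled RGS12 GoLoco peptide in 10 mM Tris pH 7.5, 150 mM NaCl, 0.1 mM GDP, 0.05% NP40, 10 min at room temperature with compound.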

[3] = molecular target: Cytochrome P450 3A4 (Homo sapiens) (UniProt P08684); assay: qHTS Assay for Inhibitors and Substrates of Cytochrome P450 3A4 (AID 884); further: series mostly up to about 57 µM; nearly all actives have a fitted effect of over 50% in size
Chain of Cytochrome P450 3A4 (Homo sapiens) (P08684 whole entry, looked up): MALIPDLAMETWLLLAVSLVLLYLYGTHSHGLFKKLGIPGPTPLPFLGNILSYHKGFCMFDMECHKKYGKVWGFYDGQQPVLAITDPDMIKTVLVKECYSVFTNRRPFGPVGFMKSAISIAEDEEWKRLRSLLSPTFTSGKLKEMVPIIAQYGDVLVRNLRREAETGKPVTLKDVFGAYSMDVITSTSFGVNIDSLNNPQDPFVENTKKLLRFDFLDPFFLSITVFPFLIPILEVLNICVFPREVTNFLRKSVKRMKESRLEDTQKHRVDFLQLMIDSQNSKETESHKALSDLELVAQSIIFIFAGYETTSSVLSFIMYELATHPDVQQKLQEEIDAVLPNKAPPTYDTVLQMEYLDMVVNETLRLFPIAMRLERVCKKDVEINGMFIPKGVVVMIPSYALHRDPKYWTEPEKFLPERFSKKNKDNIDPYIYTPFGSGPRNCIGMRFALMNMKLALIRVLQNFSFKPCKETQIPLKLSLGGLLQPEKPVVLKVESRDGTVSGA
Summary of the method: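 20 nM human CYP3A4 with 25 uM Luciferin-PPXE (at KM) in 200 mM KPO4, preincubated 10 min with compound; NADPH regeneration started a 60 min RT reaction. Luciferin detected by luminescence, normalized to 57 uM ketoconazole as full inhibition.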

[4] = molecular target: Cytochrome P450 2C19 (Homo sapiens) (UniProt P33261); assay: qHTS Assay for Inhibitors and Substrates of Cytochrome P450 2C19 (AID 899); further: nearly all actives have a fitted effect of over 60% in size
Chain of Cytochrome P450 2C19 (Homo sapiens) (P33261 whole entry, looked up): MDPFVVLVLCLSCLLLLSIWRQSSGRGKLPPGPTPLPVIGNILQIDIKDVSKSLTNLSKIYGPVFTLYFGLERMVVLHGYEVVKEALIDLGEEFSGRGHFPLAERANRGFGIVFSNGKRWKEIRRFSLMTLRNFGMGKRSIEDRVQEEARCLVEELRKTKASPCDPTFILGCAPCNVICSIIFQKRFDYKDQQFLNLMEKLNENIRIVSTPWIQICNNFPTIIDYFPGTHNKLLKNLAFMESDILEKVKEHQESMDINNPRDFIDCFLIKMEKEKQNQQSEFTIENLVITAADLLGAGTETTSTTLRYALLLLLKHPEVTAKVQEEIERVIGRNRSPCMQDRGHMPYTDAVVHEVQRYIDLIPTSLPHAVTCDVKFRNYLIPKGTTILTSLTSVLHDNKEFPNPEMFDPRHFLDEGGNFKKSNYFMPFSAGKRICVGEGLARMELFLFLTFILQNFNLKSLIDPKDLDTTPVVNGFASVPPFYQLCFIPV
Summary of the method: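 5 nM human CYP2C19 with 10uM Luciferin-H EGE (at KM) in 50mM KPO4, compound preincubated 10 min at 37C, then NADPH regeneration for 60 min at 37C. Luciferin read by luminescence after detection reagent; normalized to 57uM ketoconazole as full inhibition.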

[5] = Confirmation and Secondary Assay for Modulators of Hemoglobin Beta Chain Splicing at IVS2 654 locus (AID 910);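 further: HeLa cells stably carrying EGFP split by mutant beta-globin IVS2-654 intron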
Summary of the method: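 HeLa cells stably expressing EGFP interrupted by β-globin IVS2-654 intron, seeded overnight in Opti-MEM/2% FCS, then treated 2 days at 37 °C. Restored splicing read as total peak GFP intensity per well by laser scanning cytometry (488 nm excitation, 500–520 nm emission); 500 nM antisense PNA as control.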

[6] = qHTS Assay for Identification of Small Molecule Agonists for Thrombopoietin (TPO) Signaling Pathway (AID 917)
Summary of the method: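 IL-3-dependent murine pro-B Ba/F3 cells, stably transfected with human TPO receptor and GpIIb-promoter luciferase, are incubated 24 hrs at 37 C with test compound and 26 pM TPO; luciferase signal is read after 10 min at room temperature.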

[7] = Cell Viability - LYMP2-001 (AID 921);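 further: series mostly up to about 92 µM; cells exposed to compound for 24 h at 37 °C; nearly all actives have a fitted effect of over 70% in size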
Summary of the method: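 A lymphoblastoid cell line of human origin was treated with library compounds across a concentration series for 24 hours, and viable cell number was estimated from ATP-driven luciferase light output. Hill modeling gave AC50.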

[8] = molecular target: Muscarinic acetylcholine receptor M1 (Rattus norvegicus) (UniProt P08482); assay: qHTS Assay for Antagonists of Acetylcholine Muscarinic M1 Receptor: Measurement of IP-One Response (AID 944); further: nearly all actives have a fitted effect of over 75% in size
Chain of Muscarinic acetylcholine receptor M1 (Rattus norvegicus) (P08482 whole entry, looked up): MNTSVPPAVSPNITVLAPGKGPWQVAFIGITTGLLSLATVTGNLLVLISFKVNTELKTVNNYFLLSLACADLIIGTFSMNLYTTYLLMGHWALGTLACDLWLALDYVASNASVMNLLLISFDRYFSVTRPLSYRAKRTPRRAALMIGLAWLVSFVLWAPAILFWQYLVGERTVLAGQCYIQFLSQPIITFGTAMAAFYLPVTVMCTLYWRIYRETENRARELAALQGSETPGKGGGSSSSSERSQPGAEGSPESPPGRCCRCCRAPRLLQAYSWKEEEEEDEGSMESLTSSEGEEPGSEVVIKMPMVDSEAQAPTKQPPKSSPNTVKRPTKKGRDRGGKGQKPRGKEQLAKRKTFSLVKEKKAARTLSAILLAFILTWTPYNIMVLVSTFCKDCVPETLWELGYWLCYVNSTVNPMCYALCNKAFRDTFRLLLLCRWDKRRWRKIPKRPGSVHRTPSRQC
Summary of the method: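 CHO cells stably expressing rat M1, pretreated 10 min with compound, then stimulated 30 min with carbachol at EC80 (200 nM) in LiCl-containing buffer pH 7.4; IP1 accumulation read by HTRF competition (665/620 nm).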

[9] = molecular target: Pyruvate kinase (Leishmania mexicana) (UniProt Q27686); assay: qHTS Validation Assay for Inhibitors of Leishmania Mexicana Pyruvate Kinase (AID 945)
Chain of Pyruvate kinase (Leishmania mexicana) (Q27686 2-499 E452W): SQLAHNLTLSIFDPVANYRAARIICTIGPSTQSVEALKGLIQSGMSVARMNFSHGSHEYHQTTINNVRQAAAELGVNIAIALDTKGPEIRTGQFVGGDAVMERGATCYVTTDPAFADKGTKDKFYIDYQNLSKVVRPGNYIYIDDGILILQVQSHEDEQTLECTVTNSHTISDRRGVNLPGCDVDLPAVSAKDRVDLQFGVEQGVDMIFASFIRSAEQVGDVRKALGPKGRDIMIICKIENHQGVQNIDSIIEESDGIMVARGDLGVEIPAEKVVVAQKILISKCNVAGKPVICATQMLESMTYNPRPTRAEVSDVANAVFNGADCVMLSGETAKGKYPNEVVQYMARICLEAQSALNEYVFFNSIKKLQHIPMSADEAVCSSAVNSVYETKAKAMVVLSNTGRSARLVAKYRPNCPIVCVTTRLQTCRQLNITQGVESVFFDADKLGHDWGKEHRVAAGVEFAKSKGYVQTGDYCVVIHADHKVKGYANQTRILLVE
Summary of the method: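 LmPYK E451W 0.2 nM; 0.5 mM PEP, 0.1 mM ADP, 7 mM MgCl2, 50 mM KCl, imidazole pH 7.2, 0.01% Tween 20, 0.05% BSA; 1 h RT; PKLight luminescence; DMSO-normalized.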

[10] = MultiTox-Fluor Cytotoxicity Assay - LYMP1-001 - Dead Cells (AID 946)
Summary of the method: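 Cytotoxicity as increased dead-cell protease fluorescence (bis-AAF-R110, 485/520 nm), read 60 min after MultiTox-Fluor reagent. Human lymphoblastoid line exposed 16 h; Hill-fitted AC50, with DMSO as 0% and 15 uM tetraoctylammonium bromide as 100%.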

[11] = MultiTox-Fluor Cytotoxicity Assay - LYMP1-001 - Live Cells (AID 947)
[12] = Cell Viability - LYMP1-002 - Assay at 16 hr (AID 948)
Summary of the method: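 In this qHTS, lymphoblastoid LYMP1-002 cells (human) receive compounds for 16 hr at 37 C. Viability is taken from CellTiter-Glo ATP luminescence, and AC50 derives from standard Hill fits.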

[13] = molecular target: Pyruvate kinase PKM (Homo sapiens) (UniProt P14618); assay: qHTS Assay for Activators of Human Muscle Pyruvate Kinase (AID 954; active means well fitted curve in the direction sought with a large enough effect, not every such curve was filed as active)
Chain of Pyruvate kinase PKM (Homo sapiens) (P14618 whole entry, looked up): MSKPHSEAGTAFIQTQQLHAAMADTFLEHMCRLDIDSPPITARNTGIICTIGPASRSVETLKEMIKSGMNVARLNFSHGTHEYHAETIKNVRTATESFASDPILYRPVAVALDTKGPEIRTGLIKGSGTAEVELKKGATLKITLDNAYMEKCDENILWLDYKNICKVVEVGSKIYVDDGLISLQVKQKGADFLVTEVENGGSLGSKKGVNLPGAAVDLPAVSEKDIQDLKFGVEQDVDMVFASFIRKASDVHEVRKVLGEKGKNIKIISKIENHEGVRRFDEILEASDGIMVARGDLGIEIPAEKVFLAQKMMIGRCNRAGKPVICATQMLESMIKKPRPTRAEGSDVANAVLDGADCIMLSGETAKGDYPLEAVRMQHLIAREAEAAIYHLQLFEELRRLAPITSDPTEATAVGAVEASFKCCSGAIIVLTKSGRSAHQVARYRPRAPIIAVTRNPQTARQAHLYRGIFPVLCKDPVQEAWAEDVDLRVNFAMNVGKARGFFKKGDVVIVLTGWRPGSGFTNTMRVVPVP
Summary of the method: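 Human PKM2 activity is measured as ATP generation, detected by luciferase-coupled luminescence. The enzyme (0.1 nM) acts on 0.5 mM PEP and 0.1 mM ADP for 1 h at ambient temperature; data are normalized to uninhibited and full-inhibition wells.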

[14] = MultiTox-Fluor Cytotoxicity Assay - LYMP1-002 - Live Cells (AID 955);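 further: cells exposed to compound for 16 hours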
Summary of the method: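 Human lymphoblastoid LYMP1-002 cells, 2500/well, treated 16 h at 37 C in complete medium. Live-cell protease activity via GF-AFC fluorescence (Ex/Em 405/510) after 60 min reagent incubation; AC50 from Hill fits.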

[15] = molecular target: Cytochrome P450 2C9 (Homo sapiens) (UniProt P11712); assay: qHTS Assay for Inhibitors and Substrates of Cytochrome P450 2C9 (AID 883); further: nearly all actives have a fitted effect of over 60% in size
Chain of Cytochrome P450 2C9 (Homo sapiens) (P11712 whole entry, looked up): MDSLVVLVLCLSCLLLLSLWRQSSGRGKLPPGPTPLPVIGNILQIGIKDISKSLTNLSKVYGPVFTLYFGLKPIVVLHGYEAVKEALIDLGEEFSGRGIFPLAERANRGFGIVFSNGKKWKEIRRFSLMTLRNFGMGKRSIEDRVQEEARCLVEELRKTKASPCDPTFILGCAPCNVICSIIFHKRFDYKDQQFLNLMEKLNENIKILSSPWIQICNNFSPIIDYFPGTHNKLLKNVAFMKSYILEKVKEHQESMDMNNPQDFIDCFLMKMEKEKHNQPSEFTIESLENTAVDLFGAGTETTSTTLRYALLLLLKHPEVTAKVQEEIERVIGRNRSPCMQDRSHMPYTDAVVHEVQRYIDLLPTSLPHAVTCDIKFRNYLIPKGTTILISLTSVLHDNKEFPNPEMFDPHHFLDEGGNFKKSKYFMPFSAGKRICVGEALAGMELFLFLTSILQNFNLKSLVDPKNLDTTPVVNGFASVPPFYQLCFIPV
Summary of the method: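 Human CYP2C9 (10nM) with Luciferin-H at 100uM (its KM) in 25mM KPO4; compound preincubated 10 min at 37C, then NADPH regeneration for 60 min at 37C. Luciferin read by luminescence after detection reagent; normalized to 57uM sulphaphenazole as full inhibition.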

[16] = molecular target: Cytochrome P450 2D6 (Homo sapiens) (UniProt P10635); assay: qHTS Assay for Inhibitors and Substrates of Cytochrome P450 2D6 (AID 891);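 further: luciferin methyl ether substrate demethylated by CYP2D6 with NADPH regeneration; nearly all actives have a fitted effect of over 60% in size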
Chain of Cytochrome P450 2D6 (Homo sapiens) (P10635 whole entry, looked up): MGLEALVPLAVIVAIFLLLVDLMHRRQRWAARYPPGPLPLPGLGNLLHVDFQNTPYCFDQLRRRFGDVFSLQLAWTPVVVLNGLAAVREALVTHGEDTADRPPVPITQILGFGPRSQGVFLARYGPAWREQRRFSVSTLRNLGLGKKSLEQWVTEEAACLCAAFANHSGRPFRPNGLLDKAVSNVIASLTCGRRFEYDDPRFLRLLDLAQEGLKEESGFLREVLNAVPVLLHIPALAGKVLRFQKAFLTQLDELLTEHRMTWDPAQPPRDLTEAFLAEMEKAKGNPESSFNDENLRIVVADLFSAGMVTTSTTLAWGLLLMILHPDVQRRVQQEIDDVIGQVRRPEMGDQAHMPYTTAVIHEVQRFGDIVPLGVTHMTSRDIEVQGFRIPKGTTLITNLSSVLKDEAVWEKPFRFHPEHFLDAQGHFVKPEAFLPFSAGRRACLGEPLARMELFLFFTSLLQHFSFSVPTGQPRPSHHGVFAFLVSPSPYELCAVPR
Summary of the method: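 Human CYP2D6 (5 nM) with 30 uM Luciferin-ME EGE (at Km) in 100 mM KPO4, compound preincubated 10 min, then NADPH regeneration system for 60 min at room temperature. Luciferin read by luminescence; normalized to 1.43 uM quinidine.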

[17] = molecular target: Muscarinic acetylcholine receptor M1 (Rattus norvegicus) (UniProt P08482); assay: qHTS Assay for Antagonists of Acetylcholine Muscarinic M1 Receptor: Kinetic Measurement of Intracellular Calcium Response (AID 943); further: series mostly up to about 35 µM; nearly all actives have a fitted effect of over 75% in size
Summary of the method: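 CHO cells expressing rat M1 receptor, Fluo-4 loaded, preincubated 10 min with compound, then stimulated with EC80 carbachol (100 nM final). Kinetic calcium fluorescence over 4 min; response taken as peak over basal signal.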

[18] = molecular target: Cytochrome P450 3A4 (Homo sapiens) (UniProt P08684); assay: qHTS Assay for Activators of Cytochrome P450 3A4 (AID 885); further: nearly all actives have a fitted effect of over 65% in size
Summary of the method: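 Signal was normalized against complete inhibition by 57 uM ketoconazole. The reaction used 20nM CYP3A4 with 25uM Luciferin-PPXE, 10-min compound preincubation and a 60-min NADPH-supported step at RT.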

Measured: Potency

NCCc1ccc(O)cc1
not listed: [15] | [16] | [17] | [18]
inactive: all other assays above

COc1cc(OC)c(OC)cc1C=O
inactive: [1] | [3] | [5] | [7] | [10] | [12] | [14]

O=P1(N(CCCl)CCCl)NCCCO1 (stereo not drawn)
not listed: [8] | [17] | [18]
inactive: all other assays above

Oc1ccc(Cl)cc1
inactive: [1] | [3] | [5] | [7] | [10] | [11] | [12] | [14]

Clc1ccc(C(c2ccc(Cl)cc2)C(Cl)(Cl)Cl)cc1
inactive: [1] | [3] | [5] | [7] | [10] | [11] | [12] | [14]

CCCCC/C=C\C/C=C\C/C=C\C/C=C\CCCC(=O)NCC(=O)O
inactive: [2] | [6] | [17] | [8] | [9] | [13]

Nc1ccccc1C(=O)O
inactive: [1] | [3] | [7] | [10] | [11] | [12] | [14]

C[C@]12CCC(=O)C=C1CC[C@@H]1[C@@H]2CC[C@@]2(C)[C@H]1CC[C@]2(C)O
inactive: [1] | [3] | [7] | [11] | [12] | [14]

CCOC(=O)CC(SP(=S)(OC)OC)C(=O)OCC (stereo not drawn)
inactive: [1] | [18] | [7] | [10] | [11] | [12] | [14]

CN1C[C@H](C(=O)N[C@]2(C)O[C@@]3(O)[C@@H]4CCCN4C(=O)[C@H](Cc4ccccc4)N3C2=O)C=C2c3cccc4[nH]cc(c34)C[C@H]21
inactive: [1] | [7] | [10] | [11] | [12] | [14]

CCCC(C)(COC(N)=O)COC(N)=O
inactive: [1] | [3] | [7] | [10] | [11] | [12] | [14]

CCC(C)(C)c1ccc(O)cc1
inactive: [1] | [3] | [7] | [10] | [11] | [12] | [14]
